Source: PMC5540273 (PLoS ONE, 2017)

test system: TGFBR1; conditions: concentration: 1 μM, replicates: in singlicate; n = 1
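Also: KINOMEscan kinase panel screen.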

| SMILES | %Inh [%] |
| --- | --- |
| Cc1ccc(NC(=O)Nc2cc(C(C)(C)C)nn2-c2ccccc2)cc1 [GSK1014915] | 18 |
| CN(C)CCN(C)C(=O)c1cc(-c2ccncc2)c(-c2ccc(Cl)c(O)c2)o1.Cl.Cl [SB-710397] | 0 |
| O=C(O)COc1ncnc2cc(-c3ccc4[nH]ncc4c3)sc12 | 10 |
| O=C(Nc1n[nH]c2nc(-c3nccs3)c(Br)cc12)C1CC1 [SB-742251] | 15 |
| Nc1nc(-c2nccs2)c(-c2ccnc3ccccc23)s1 [GW693542] | 27 |
| CC(C)(C)c1ccc(C(=O)Nc2cn3cc(-c4cccnc4)ccc3n2)cc1 | 1 |
| Cn1ccc2ncnc(Oc3ccc(NC(=O)Nc4ccccc4)cc3)c21 | 0 |
| COc1cc2ncn(-c3cc(OCC4CCCO4)c(C(N)=O)s3)c2cc1OC (centres unmarked) [GSK204607] | 4 |
| COc1ccc(C2=C(Nc3cccc(C(=O)O)c3)C(=O)NC2=O)cc1 [SB-390765] | 1 |
| Fc1cc(Cl)ccc1Nc1ccnc2cc(-c3ccc(CN4CCCCC4)o3)ccc12 [GW560116] | 0 |
| O=c1cc(N2CCOCC2)nc2n(Cc3cccc(Cl)c3Cl)ccn12 [GSK2286295] | 0 |
| O=C(Nc1ccccc1)Nc1cccc(Oc2ccc3nccn3n2)c1 | 5 |
| Nc1ncnc2[nH]c(-c3ccccc3)nc12 [AH5015] | 10 |
| Cc1cccc(-c2nc(-c3ccc(S(C)(=O)=O)cc3)sc2-c2ccnc(NCCc3ccccc3)c2)c1 | 26 |
